Results on 36 compounds are retold here after PubChem BioAssay (NCATS).

Assay [1] deals with Glutathione peroxidase 1 (Homo sapiens) (UniProt P07203). Description: Primary qHTS Assay for Inhibitors of Recombinant Selenoprotein Glutathione Peroxidase 1 (GPX1) (AID 1845191). Also: nearly all actives have a fitted effect of over 65% in size. The gist of the method: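 GR-coupled assay: compounds preincubated 30 min at room temperature with GPX1, then reaction started with CHP; final 10 nM GPX1, 1 mM GSH, 0.5 mM CHP, 0.5 mM NADPH, 100 nM GR, 0.01% BSA, pH 7.5 Tris buffer. NADPH fluorescence (340/450 nm) read at 0 and 15 min.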
Chain of Glutathione peroxidase 1 (Homo sapiens) (P07203 whole entry, looked up): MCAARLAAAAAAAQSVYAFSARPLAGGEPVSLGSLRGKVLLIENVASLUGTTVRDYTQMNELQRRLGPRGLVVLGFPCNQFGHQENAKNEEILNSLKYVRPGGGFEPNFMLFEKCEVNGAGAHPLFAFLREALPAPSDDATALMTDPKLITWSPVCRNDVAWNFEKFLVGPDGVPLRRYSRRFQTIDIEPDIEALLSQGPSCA
A general note: Quantitative high-throughput screening tests each substance at several concentrations.

For assay [2], the target named is Phospholipid hydroperoxide glutathione peroxidase GPX4 (Homo sapiens) (UniProt P36969). Nature of the assay: Primary qHTS Assay for Inhibitors of Recombinant Selenoprotein Glutathione Peroxidase 4 (GPX4) (AID 1845192). Also: nearly all actives have a fitted effect of over 65% in size. The gist of the method:
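GR-coupled assay: recombinant GPX4 preincubated 30 min with compound at room temperature; final 200 nM GPX4, 1 mM GSH, 0.5 mM cumene hydroperoxide, 0.5 mM NADPH, 100 nM GR, 0.01% BSA, pH 7.5 Tris. NADPH fluorescence (340/450 nm) read at 0 and 15 min.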

Assay [3] is described as follows: Quantitative High-Throughput drug screen in 47 multiple myeloma cell lines against the NCATS MIPE library collection: FR4_PLB cell viability assay (AID 1918924; also: nearly all actives have a fitted effect of over 35% in size; also: potency is read from the fitted curve at half-maximal effect). The gist of the method: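 Inhibition of cell viability is measured here. Each line was plated at 500 cells per well, treated with MIPE 4.0 drugs, kept 48 hours at 37C, then assayed for ATP content by CellTiter-Glo luminescence.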

A short description of assay [4]: Quantitative High-Throughput drug screen in 47 multiple myeloma cell lines against the NCATS MIPE library collection: Delta47_JCRB cell viability assay (AID 1918925; also: nearly all actives have a fitted effect of over 45% in size; also: potency is read from the fitted curve at half-maximal effect). Summed up:
(§1)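 Primary qHTS used for cherry-picking: cells at 500/well, library compounds for 48 h (37C, 5% CO2), luminescent ATP assay.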

A short description of assay [5]: Quantitative High-Throughput drug screen in 47 multiple myeloma cell lines against the NCATS MIPE library collection: EJM_DSMZ cell viability assay (AID 1918926; also: nearly all actives have a fitted effect of over 30% in size; also: potency is read from the fitted curve at half-maximal effect). The gist of the method:
as §1

Assay [6] is described as follows: Quantitative High-Throughput drug screen in 47 multiple myeloma cell lines against the NCATS MIPE library collection: AMO1_DSMZ cell viability assay (AID 1918927; also: nearly all actives have a fitted effect of over 30% in size; also: potency is read from the fitted curve at half-maximal effect). Summed up:
as §1

Structures are written as SMILES. Results filed as inconclusive are left out. Calls of active or inactive are those of the source. Calls follow the shape of the dose curve; as a rule, active = well fitted curve in the direction sought with a large enough effect; inconclusive = small, poorly fitted or top-dose-only effect, or another doubt; inactive = no such curve, though single readings can be large; an effect the other way counts as inactive or inconclusive.

Chain of Phospholipid hydroperoxide glutathione peroxidase GPX4 (Homo sapiens) (P36969 whole entry, looked up): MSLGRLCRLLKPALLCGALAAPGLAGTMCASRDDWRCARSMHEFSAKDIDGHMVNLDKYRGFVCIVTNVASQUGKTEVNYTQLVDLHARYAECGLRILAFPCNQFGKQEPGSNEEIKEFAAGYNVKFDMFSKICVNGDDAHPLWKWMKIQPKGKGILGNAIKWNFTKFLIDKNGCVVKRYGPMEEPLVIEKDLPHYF

As for `COc1ccc(-c2ccc3cc(C(=O)O)ccc3c2)cc1C12CC3CC(CC(C3)C1)C2`, the Potency result in assay [1], in assay [2], in assay [3], in assay [4], in assay [5] and in assay [6] was “inactive” throughout.

Take `NS(=O)(=O)c1cc2c(cc1Cl)NC(C(Cl)Cl)NS2(=O)=O` (stereo not drawn): the Potency result in assay [1], in assay [2], in assay [3], in assay [5] and in assay [6] was “inactive” throughout.

`CN1CCN(c2c(F)cc3c(=O)c(C(=O)O)cn4c3c2OCN4C)CC1`: the Potency entry in assay [1], in assay [2], in assay [4], in assay [5] and in assay [6] was “inactive” throughout.

As to `CCCOc1ccc(C(=O)OCCN(CC)CC)cc1N`, the Potency result in assay [1], in assay [2], in assay [3], in assay [5] and in assay [6] was “inactive” each time.

`CC(C)(C)NC(=O)[C@H]1CC[C@H]2[C@@H]3CC[C@H]4NC(=O)C=C[C@]4(C)[C@H]3CC[C@]12C`: the Potency entry in assay [1] and in assay [2] was “inactive” each time. Further, the Potency in assay [4] was 0.526 µM (active); in assay [5] it was 0.662 µM (active); in assay [6], 18.7 µM (active).

On to `CC(C)C1CCC(C(=O)N[C@H](Cc2ccccc2)C(=O)O)CC1` (stereo partly drawn), for which the Potency entry in assay [1], in assay [2], in assay [4], in assay [5] and in assay [6] was “inactive” each time.

As to `O=c1cc(O)c(Cl)c[nH]1`, the Potency entry in assay [1], in assay [2], in assay [3] and in assay [4] was “inactive” each time. Besides, the Potency in assay [6] was 2.64 µM (active).

`COc1cc([C@@H]2c3cc4c(cc3[C@H](O)[C@H]3COC(=O)[C@H]23)OCO4)cc(OC)c1OC`: the Potency entry in assay [1], in assay [2], in assay [3], in assay [4], in assay [5] and in assay [6] was “inactive” throughout.

As for `O[C@@H](CNC[C@H](O)[C@H]1CCc2cc(F)ccc2O1)[C@@H]1CCc2cc(F)ccc2O1`, the Potency result in assay [1], in assay [2] and in assay [5] was “inactive” each time. Besides, the Potency in assay [4] is 18.7 µM (active); in assay [6] it was 26.4 µM (active).

Regarding `CCCc1nc(C)c2c(=O)[nH]c(-c3cc(S(=O)(=O)N4CCN(CC)CC4)ccc3OCC)nn12`, the Potency entry in assay [1] and in assay [2] was “inactive” throughout. The Potency in assay [3] is 8.33 µM (active); in assay [4], 5.9 µM (active); in assay [5] it was 9.35 µM (active); in assay [6] it was 7.43 µM (active).

For `COC(=O)Nc1nc2ccc(S(=O)c3ccccc3)cc2[nH]1` (stereo not drawn), the Potency result in assay [1] and in assay [2] was “inactive” throughout. Also, the Potency in assay [4] was 6.62 µM (active).

For the compound `COC(=O)Nc1nc2ccc(C(=O)c3ccccc3)cc2[nH]1`, the Potency result in assay [1] and in assay [2] was “inactive” throughout. In addition, the Potency in assay [4] is 1.66 µM (active); in assay [5], 4.69 µM (active).

For `CCOc1cc(N)c(Cl)cc1C(=O)NCC1CN(Cc2ccc(F)cc2)CCO1` (stereo not drawn), the Potency entry in assay [1], in assay [2], in assay [4] and in assay [5] was “inactive” in each case.

On to `COc1nc(N)nc2c1ncn2[C@@H]1O[C@H](CO)[C@@H](O)[C@@H]1O`, for which the Potency entry in assay [1], in assay [2], in assay [3], in assay [4] and in assay [6] was “inactive” in each case.

Regarding `CO[C@@H]1[C@@H](OC(N)=O)[C@@H](O)[C@H](Oc2ccc3c(O)c(NC(=O)c4ccc(O)c(CC=C(C)C)c4)c(=O)oc3c2C)OC1(C)C`, the Potency result in assay [1] and in assay [2] was “inactive” each time. Moreover, the Potency in assay [4] and in assay [5] was 5.26 µM (active) each time.

With `CS(=O)(=O)c1ccc([C@@H](O)[C@@H](CO)NC(=O)C(Cl)Cl)cc1`, the Potency result in assay [1], in assay [2], in assay [3], in assay [5] and in assay [6] was “inactive” throughout.

`COc1cnc(NS(=O)(=O)c2ccc(N)cc2)nc1`: the Potency entry in assay [1], in assay [2], in assay [3] and in assay [5] was “inactive” in each case.

`Cc1nnc(NS(=O)(=O)c2ccc(N)cc2)s1`: the Potency entry in assay [1], in assay [2] and in assay [3] was “inactive” each time. Further, the Potency in assay [6] is 1.87 µM (active).

Regarding `CCN(C)C(=O)Oc1cccc([C@H](C)N(C)C)c1`, the Potency entry in assay [1], in assay [2], in assay [4] and in assay [5] was “inactive” in each case.

Turning to `Cc1cccc(Nc2ccncc2S(=O)(=O)NC(=O)NC(C)C)c1`, the Potency result in assay [1], in assay [2], in assay [3], in assay [4], in assay [5] and in assay [6] was “inactive” in each case.

Take `O=C(O)c1cn(C2CC2)c2cc(N3CCNCC3)c(F)cc2c1=O`: the outcome in assay [1] was “inactive [at 9.52 µM]”. For the same compound, the Potency entry in assay [2], in assay [3] and in assay [5] was “inactive” in each case.

`CN(CCOc1ccc(CC2SC(=O)NC2=O)cc1)c1ccccn1` (stereo not drawn): the Potency result in assay [1], in assay [2], in assay [3], in assay [4] and in assay [6] was “inactive” in each case.

As for `CCC(=O)O[C@]1(C(=O)SCF)[C@H](C)C[C@H]2[C@@H]3C[C@H](F)C4=CC(=O)C=C[C@]4(C)[C@@]3(F)[C@@H](O)C[C@@]21C`, the Potency entry in assay [1], in assay [2], in assay [3], in assay [4] and in assay [6] was “inactive” throughout.

Consider `NC(=O)c1cccnc1`, for which the Potency result in assay [1], in assay [2], in assay [3], in assay [5] and in assay [6] was “inactive” each time.

Take `CCn1cc(C(=O)O)c(=O)c2cc(F)c(N3CCNCC3)nc21`: the Potency entry in assay [1], in assay [2], in assay [4] and in assay [5] was “inactive” throughout.

Regarding `NC(N)=NC(N)=NCCc1ccccc1`, the Potency result in assay [1] and in assay [2] was “inactive” each time. Besides, the Potency in assay [4] is 9.35 µM (active); in assay [5], 4.69 µM (active).

`O=C(O)CSCC(=O)NC1CCSC1=O` (stereo not drawn): the Potency entry in assay [1], in assay [2], in assay [4] and in assay [5] was “inactive” in each case.

Consider `Cc1ncc([N+](=O)[O-])n1CCO`, for which the Potency result in assay [1], in assay [2], in assay [4] and in assay [5] was “inactive” in each case.

As to `CC(C)(C#N)c1cc(Cn2cncn2)cc(C(C)(C)C#N)c1`, the Potency entry in assay [1], in assay [2], in assay [3], in assay [5] and in assay [6] was “inactive” each time.

As for `Cn1nnc2c(C(N)=O)ncn2c1=O`, the Potency result in assay [1], in assay [2], in assay [3], in assay [5] and in assay [6] was “inactive” throughout.

Consider `COc1ccc2c(c1)c(CC(=O)OCC(=O)O)c(C)n2C(=O)c1ccc(Cl)cc1`, for which the Potency result in assay [1], in assay [2], in assay [3] and in assay [6] was “inactive” in each case.

`CC(C)C[C@H](NC(=O)[C@H](CCc1ccccc1)NC(=O)CN1CCOCC1)C(=O)N[C@@H](Cc1ccccc1)C(=O)N[C@@H](CC(C)C)C(=O)[C@@]1(C)CO1`: the Potency result in assay [1] and in assay [2] was “inactive” throughout. Further, the Potency is 0.001 µM (active) in assay [4], 0.0105 µM (active) in assay [5] and 0.0066 µM (active) in assay [6].

For `CNS(=O)(=O)Cc1ccc2[nH]cc(CCN(C)C)c2c1`, the Potency result in assay [1], in assay [2], in assay [3], in assay [5] and in assay [6] was “inactive” in each case.

`C[C@@H]1C[C@H]2[C@@H]3CCC4=CC(=O)C=C[C@]4(C)[C@@]3(Cl)[C@@H](O)C[C@]2(C)[C@@]1(OC(=O)c1ccco1)C(=O)CCl`: the Potency result in assay [1] and in assay [2] was “inactive” in each case. Besides, the Potency in assay [4] was 2.96 µM (active); in assay [5], 4.69 µM (active); in assay [6], 1.48 µM (active).

Take `COc1cccc(N(C)C(=S)Oc2ccc3c(c2)CCCC3)n1`: the Potency entry in assay [1], in assay [2], in assay [4] and in assay [5] was “inactive” in each case.

Take `COCCCOc1cc(C[C@@H](C[C@H](N)[C@@H](O)C[C@H](C(=O)NCC(C)(C)C(N)=O)C(C)C)C(C)C)ccc1OC`: the Potency entry in assay [1], in assay [2], in assay [5] and in assay [6] was “inactive” each time.
